# Data: PubChem BioAssay (Tox21)
# Inconclusive results are not listed. Entries that show only a call come without a potency. Unmarked numbers belong to inactive results. Calls of active or inactive are those of the source. Calls come from the whole dose curve; as a rule, active = well fitted cell-killing curve with a large enough effect in the repeat runs; inconclusive = weak or mixed curves; inactive = no such curve, though single readings can be large or run the other way.
# Experiment: qHTS assay to identify small molecule agonists of the peroxisome proliferator-activated receptor delta (PPARd) signaling pathway - cell viability counter screen (AID 743211); note: nearly all actives have a fitted effect of over 55% in size
# Settings: PPARd-bla HEK293H viability, CellTiter-Glo luminescence, 17 h; series mostly up to 62.6 µM
# From the text: U.S. Tox21 Program National Center for Advancing Translational Sciences [NCATS] NIH Chemical Genomics Center [NCGC] U.S. Environmental Protection Agency [EPA] National Institutes of Environmental Health Sciences [NIEHS] National Toxicology Program [NTP] U.S. Food and Drug Administration [FDA] Tox21 Assay Overview: The peroxisome proliferator-activated receptors (PPARs) are lipid-activated transcription factors of the nuclear receptor superfamily with three distinct subtypes namely PPAR alpha, PPAR delta (PPARd) and PPAR gamma. All these subtypes heterodimerizes with Retinoid X receptor (RXR) and have different physiological functions. […] To identify the compounds that activate PPAR-delta signaling, GeneBLAzer PPAR delta UAS-bla HEK293H cell line (Invitrogen, Carlsbad, CA, USA) containing a beta-lactamase reporter gene under the control of an Upstream Activator Sequence (UAS) was used to screen the Tox21 compound library. The cytotoxicity of the Tox21 compound library against the PPARd-bla cell line was tested in parallel by measuring the cell viability using CellTiter-Glo assay (Promega, Madison, WI) in the same wells.
# Tox21 Assay Protocol Summary: PPARd-bla cells were dispensed at 3000 cells/6uL/well in 1536-well black wall/clear bottom plates using a Multidrop Combi (Thermo Fisher Scientific, Waltham, MA) dispenser. After the assay plates were incubated at 37 C and 5% CO2 for 5 h, 23 nL of compounds dissolved in DMSO, positive controls or DMSO only was transferred to the assay plate by a Pintool station (Kalypsys, San Diego, CA). The assay plates were incubated at 37C for 17 h. After 1 uL of LiveBLAzerTM B/G FRET substrate was added using a Bioraptr Flying Reagent Dispenser (FRD) workstation (Beckman Coulter, Indianapolis, IN, USA), the plates were incubated at room temperature for 2 h, and fluorescence intensity was measured by an Envision plate reader (PerkinElmer, Shelton, CT). For cell viability readout that measures cytotoxicity, 3 ul/well of CellTiter-Glo reagent was added into the assay plates using a Bioraptr FRD. After 30 min incubation at room temperature, the luminescence intensity in the plates was measured using a ViewLux plate reader (PerkinElmer).
# Potency is the fitted concentration of half-maximal effect.
Structure (SMILES),Potency,"activity change, negative = cytotoxicity"
Cc1ccccc1S(=O)(=O)O,inactive,–
CC(C)(C)Cl,inactive,–
CCCCCCCN,inactive,–
NCC(=O)O,inactive,–
Nc1c(CC(=O)O)cccc1C(=O)c1ccc(Br)cc1,inactive,–
O=[N+]([O-])c1ccc2[nH]ncc2c1,inactive,–
CCOc1ccc(N)c([N+](=O)[O-])c1,inactive,–
Cc1cccc(C)c1NC(=O)CN(CC(=O)O)CC(=O)O,inactive,–
C=CC(=O)OCCOc1ccccc1,inactive,–
Cc1c(N)cccc1[N+](=O)[O-],inactive,–
Nc1ccc(S(=O)(=O)Nc2ccccc2)cc1,inactive,–
O=C(O)CC(=O)C(=O)O,inactive,–
CC(C)O.CC(C)O.CCOC(=O)/C=C(\C)O.CCOC(=O)/C=C(\C)O.[Ti],inactive,–
Nc1cc(C(=O)O)c(O)c(S(=O)(=O)O)c1,inactive,–
CCC(CC)Nc1ccc(C)c(C)c1,inactive,–
CCCCCCCC/C=C\CCCCCCCC(=O)OCC,inactive,–
CN(C)c1ccc(/C=C/c2ccc([N+](=O)[O-])cc2)cc1,–,-8.61% [at 5.95 µM]
CCOC(=O)COC(=O)c1cc(Oc2ccc(C(F)(F)F)cc2Cl)ccc1[N+](=O)[O-],inactive,–
COC(=O)C1=C(C)NC(COC(N)=O)=C(C(=O)OC(C)C)C1c1cccc(Cl)c1Cl (stereo not given),inactive,–
CCOC(=O)Cc1cccc2ccccc12,inactive,–

Structure (SMILES),Potency,"activity change, negative = cytotoxicity"
O=S(=O)(Oc1ccc(Cl)cc1)c1ccccc1,inactive,–
O=[N+]([O-])c1ccc(NCCO)c(OCCO)c1,inactive,–
C[N+]1(CC2COC(c3ccccc3)(C3CCCCC3)O2)CCCCC1 (stereo not given),inactive,–
Nc1ccccc1S(=O)(=O)c1ccccc1,inactive,–
NC(N)=NCCC[C@H](N)C(=O)O,–,1.87% [at 5.95 µM]
CCCCC,inactive,–
CCn1cc(C(=O)O)c(=O)c2cnc(N3CCNCC3)nc21,inactive,–
CCCCCCc1ccc(-c2ccc(C#N)cc2)cc1,inactive,–
Cc1[nH]c(C)c(Cl)c(=O)c1Cl,inactive,–
CN(Cc1ccc(C(C)(C)C)cc1)Cc1cccc2ccccc12,29.8 µM (active),–
CNCCCCOc1ccccc1Cc1ccccc1,26.6 µM (active),–
C=CCOC(=O)CCC1CCCCC1,inactive,–
OCc1cc(C(O)CNCCCCCCOCCCCc2ccccc2)ccc1O (stereo not given),26.6 µM (active),–
CCCC(=O)Nc1ccc(O)c(C(C)=O)c1,inactive,–
CC(C)CC(=O)C1C(=O)c2ccccc2C1=O,inactive,–
NC(=O)C(c1ccccc1)(c1ccccc1)[C@@H]1CCN(CCc2ccc3c(c2)CCO3)C1,inactive,–
COc1ccc(C)cc1[N+](=O)[O-],inactive,–
O=C1OC(CN2CCOCC2)CN1/N=C/c1ccc([N+](=O)[O-])o1 (stereo not given),inactive,–
CCOc1ccc(N=Nc2ccc(/C=C/c3ccc(N=Nc4ccc(OCC)cc4)cc3S(=O)(=O)O)c(S(=O)(=O)O)c2)cc1,inactive,–
CCCn1cnc2c1c(=O)n(CCCCC(C)=O)c(=O)n2C,inactive,–
